In all, about 310,000 compounds went through this assay and about 14,000 (4.5%) showed an effect of 50% or more. The effect is printed as a negative number. For the sample, strong results were picked, then their nearest neighbours and some compounds at random.
Target: human ether-à-go-go-related gene (hERG) potassium channel (human, UniProt Q12809)
Assay: primary screen, population patch clamp on CHO cells stably expressing hERG; higher = less effect of the substance
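Note: peak tail current of the secondary pulse compared with the same well before compound.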

Chain of human ether-à-go-go-related gene (hERG) potassium channel (Q12809 whole entry, looked up): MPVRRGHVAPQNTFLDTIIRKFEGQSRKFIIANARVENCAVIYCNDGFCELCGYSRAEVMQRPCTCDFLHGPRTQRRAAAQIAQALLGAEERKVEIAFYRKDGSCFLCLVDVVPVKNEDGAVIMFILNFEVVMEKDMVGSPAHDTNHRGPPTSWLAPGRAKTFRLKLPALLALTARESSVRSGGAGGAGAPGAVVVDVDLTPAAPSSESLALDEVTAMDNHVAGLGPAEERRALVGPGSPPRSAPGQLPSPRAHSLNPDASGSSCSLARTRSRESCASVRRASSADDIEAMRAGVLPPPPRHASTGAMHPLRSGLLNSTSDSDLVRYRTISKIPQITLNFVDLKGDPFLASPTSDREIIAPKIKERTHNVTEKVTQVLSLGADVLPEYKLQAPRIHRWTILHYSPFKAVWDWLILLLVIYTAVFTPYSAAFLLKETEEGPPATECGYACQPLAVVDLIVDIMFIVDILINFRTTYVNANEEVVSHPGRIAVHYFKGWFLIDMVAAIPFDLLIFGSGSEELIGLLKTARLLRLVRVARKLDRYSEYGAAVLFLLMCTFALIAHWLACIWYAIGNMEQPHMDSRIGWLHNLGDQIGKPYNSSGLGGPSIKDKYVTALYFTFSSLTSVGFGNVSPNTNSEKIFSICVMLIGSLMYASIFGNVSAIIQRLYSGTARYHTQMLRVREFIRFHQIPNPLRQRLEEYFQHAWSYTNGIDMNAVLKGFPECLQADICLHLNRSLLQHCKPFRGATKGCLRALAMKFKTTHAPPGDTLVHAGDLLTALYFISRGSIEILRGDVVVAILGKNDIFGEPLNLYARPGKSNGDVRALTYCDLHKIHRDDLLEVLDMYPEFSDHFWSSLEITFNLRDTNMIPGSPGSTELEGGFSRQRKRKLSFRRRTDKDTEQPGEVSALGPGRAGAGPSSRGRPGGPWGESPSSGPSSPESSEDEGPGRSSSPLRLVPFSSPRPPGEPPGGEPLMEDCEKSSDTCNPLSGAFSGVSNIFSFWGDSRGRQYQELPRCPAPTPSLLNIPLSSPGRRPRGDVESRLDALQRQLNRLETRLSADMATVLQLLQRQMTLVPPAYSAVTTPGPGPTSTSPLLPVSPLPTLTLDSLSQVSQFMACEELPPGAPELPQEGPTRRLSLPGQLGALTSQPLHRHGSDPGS

SMILES	hERG current change (%, negative = inhibition) at 10uM [%]
Cn1c(SCc2nc(-c3ccc(Br)cc3)no2)nnc1-c1ccco1	-49.6
Cc1ccccc1CC(=O)NCc1cccnc1	10.8
CN1CCc2c(C#N)c(N3CCCCC3)nc(NCc3ccccc3)c2C1	-2.02
COc1cccc(-c2cccc(NC(=O)C3CCN(Cc4cnn(C)c4)CC3)c2)c1	-15.6
COc1ccccc1C(=O)Nc1ccnn1C1CCN(Cc2ccn[nH]2)CC1	-36.1
Cc1cc(C)nc(NC(=O)CSc2ccccn2)n1	1.08
CC(O)(CS(=O)(=O)Cc1ccccc1)C(=O)Nc1cccc(C(F)(F)F)c1 (stereo not shown)	1.72
Cl.O=C(CN1CCOCC1)Nc1ccc(OC(F)(F)F)cc1	-8.1
O=C(NCC1CCCO1)c1ccccc1NS(=O)(=O)c1cccs1 (stereo not shown)	-5.56
O=C(CCN1C(=O)COc2ccccc21)NCc1cccnc1	6.28
C/C(Cn1nc([N+](=O)[O-])cc1C)=N\NC(=O)COc1c(Cl)cc(Cl)cc1Cl	-68
Cc1cccc(NC(=O)CN2CCN(C(=O)C3CCC3)CC2)c1C	-31.4
O=C(Cn1cnc2c(oc3nc4c(cc32)CCCC4)c1=O)Nc1cccc(Cl)c1	16.2
CCN(CC)CCN1C(=O)Cn2c(C)c(C)c3cccc1c32.Cl	-52.4
Cc1cccc(Cn2c(=O)c3c(nc4n3CCN4Cc3ccco3)n(C)c2=O)c1	-52.2
COc1cc(C(=O)NC(c2ccccc2)c2ccccc2)cc(OC)c1C	15.2
Cc1ccccc1N1CCN(CCCOc2ccc3c(C)cc(=O)oc3c2)CC1	-75.3
O=C(NCCCN1CCCC1=O)c1csc2ccccc12	-28.2
CCN(CC(=O)NCc1ccc(Cl)cc1)C(=O)/C=C/c1ccccc1	-46
NS(=O)(=O)c1ccc2nc(NC(=O)c3ccncc3)sc2c1	13.9
COC(=O)c1c(NC(=O)c2ccco2)sc2c1CC(C)(C)NC2(C)C	-21.2
Nc1ncc(Br)cc1S(=O)(=O)NCCC(=O)N1CCN(c2ccccn2)CC1	-55.4
C[C@]12CCC3C(CC[C@H]4CC(O)CC[C@]34C)C1CC/C2=N/O (stereo partly shown)	13.3
CCOC(=O)CC1=NN(c2ccccc2)C(=O)/C1=C\c1ccc(N(C)C)cc1	24.6
O=C(CN1CCCCC1)Nc1ccc(S(=O)(=O)N2CCCCCC2)cc1	-35.5
CN(C)CCCN(C(=O)c1ccc(Br)s1)c1nc2cc3c(cc2s1)OCO3.Cl	-52
O=S(=O)(c1ccccc1F)N1CCN(CCc2ccccc2)CC1	-5.81
COCc1[nH]nc2c1C(c1ccccc1F)C(C#N)=C(N)O2 (stereo not shown)	11

SMILES	hERG current change (%, negative = inhibition) at 10uM [%]
COC(=O)CSc1ccc2nnc(-c3ccc(F)cc3)n2n1	-43.7
O=C1COc2ccc(S(=O)(=O)Nc3ccc4c(c3)OCO4)cc2N1	19.4
O=c1c2ccccc2nc(-c2ccccc2)n1CCCn1ccnc1	-31.9
c1cnc(NCCNc2ncccn2)nc1	9.05
COC(=O)c1[nH]c2cc(C)ccc2c1NC(=O)CN1CCN(C(=O)c2ccco2)CC1	-54.3
O=c1cc(CN2CCOCC2)c2cc(Cl)ccc2o1	-0.546
COc1ccc(/C=C/C(=O)Nc2cc(S(=O)(=O)N3CCOCC3)ccc2N2CCCC2)cc1OC	-40.3
CCC1CCCCN1Cc1ccc(OC)c(C)c1C (stereo not shown)	-31.2
Cc1ccc(NC(=O)CNCc2ccccc2)c(Br)c1	0.831
COc1ccc(-c2nnc(NC(=O)c3ccc([N+](=O)[O-])o3)o2)c(OC)c1	19.2
Cc1[nH]n2c(=O)c3c(nc2c1-c1ccccc1)CCC3	0.138
O=C(CCNC(=O)c1ccc([N+](=O)[O-])cc1)Nc1ccc(Cl)c(S(=O)(=O)N2CCOCC2)c1	-66.2
COC(=O)[C@@H](NC(=O)NCc1ccco1)C(C)C	2.75
CC(=O)Nc1ccc(/C=C(\C#N)C(=O)NC2CCCCC2)cc1	11.2
O=C(NCCOc1ccc(Cl)cc1)C1CC(=O)N(c2ccc3c(c2)OCCO3)C1 (stereo not shown)	-27.9
CC(C)c1nc(SCc2ccccn2)c2c(=O)n(C)c(=O)n(C)c2n1	5.32
CC(=O)Nc1ccc(S(=O)(=O)N2CCC(C(=O)c3ccc(F)cc3)CC2)cc1	-34.6
O=C(NCCO)c1ccc2[nH]c3ccccc3c2c1	9.18
CN(C(=O)c1ccc(S(=O)(=O)N2CCCC2)cc1)C1CCS(=O)(=O)C1 (stereo not shown)	4.75
Cc1ccc(NC(=S)N(CCCN2CCN(C)CC2)Cc2cccs2)cc1	-51.3
Cc1ccc(C)c(-n2cc(CNCCCn3cccn3)c(-c3ccccc3)n2)c1	-64.9
O=C(Cn1c(=O)c2cccn2c2ccccc21)NCCCN1CCCCC1	3.5
Cc1ccnc(NC(=S)NC(=O)c2ccco2)c1	-10.3
CCN(CC(=O)Nc1ccccc1C(F)(F)F)C(=O)CCOc1ccc(C)cc1	-13.1
COc1ccc(C(=O)NC(=S)N(CCC(C)C)c2c(N)n(Cc3ccccc3)c(=O)[nH]c2=O)cc1	-5.8
CCCN(CCC)CCNC(=O)c1cc2c(C)nc3ccccc3c2o1	-29.7
O=C(c1ccc(Cl)c(S(=O)(=O)N2CCCCCC2)c1)N1CCCC(C(F)(F)F)C1 (stereo not shown)	-58.9

— PMC4336329 (PLoS ONE, 2015)
